Results reported in PubChem BioAssay (NCI).
About 79,000 compounds went through this panel and 15% of them were active in at least one assay; those are over-represented in the sample as a whole. Unmarked numbers belong to inactive results. Activity calls are given as the source filed them. Cut-off read from the data, not from the text of the source: active = growth inhibition above about 70%; inactive = the rest.

Assay: NCI Yeast Anticancer Drug Screen. Data for the mlh1 rad18 strain (AID 175)
Settings: S. cerevisiae mlh1 rad18 strain growth inhibition; at 5.0 µM (retest, dose inferred, filed as 0.5); stronger effect = higher value
Summary of the method: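 Growth inhibition of the yeast strain was measured after compound exposure and expressed relative to vehicle-treated controls. The strain carries defined defects in DNA damage repair.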

SMILES	growth inhibition
COC(=O)c1ccc(NN)cc1	4%
O=[N+]([O-])c1ccc(-c2nc3c(o2)CCC3)cc1	-92%
Cc1ccc(S(=O)(=O)N/N=C(\C=C\c2ccccc2)c2ccccc2)cc1	20%
[N-]=[N+]=NC1=CC(=O)c2cccc3cccc1c23	72% (active)
CCOc1ccc2nc3cc(Cl)ccc3[n+](C)c2c1	15%
Cc1ccc(C(c2ccc(N(C)C)cc2)c2ccc(N(C)C)cc2)cc1	98% (active)
O=[N+]([O-])c1ccc2c(c1)[n+]([O-])c1[nH]c3ccccc3c1[n+]2[O-] (tested in a mixture with another compound)	78% (active)
C/C(=N\NC(=S)N1CCCCCC1)c1cccc2cccnc12	-9%
CC(C)c1cc(O)c(C(C)(C)C)cc1Cl	3%
CN(C)c1ccc(/C=C(/NC(=O)c2ccccc2)c2nc3ccc(Cl)cc3[nH]2)cc1	-25%
CC(C)(C)c1ccc2c(c1)C(O)(c1ccccc1)C1OC1(C(C)(C)C)C2=O (stereo not given)	31%
CCCCCCCCCCCCOP(=O)(N1CC1(C)C)N1CC1(C)C (stereo not given)	4%
Cc1ccc(C(=O)CC(N)C(=O)O)cc1 (stereo not given)	-1%
COC(=O)CCC(=O)NCCc1ccc2c([nH]c3ccccc32)c1C	3%
Nc1ccc(C(=O)N/C(=C\C=C\c2ccco2)c2nc3c4c(ccc3[nH]2)C(=O)c2ccccc2C4=O)cc1	10%
Oc1ccc(CCCCCc2ccc(O)cc2)cc1	7%
O=C(O)C1C(C(=O)O)C2C(=O)C=CC1N2Cc1ccccc1 (stereo not given)	3%
CC1(C)CC(=O)C(c2ccccc2[N+](=O)[O-])=C(O)C1	-2%
ON(Cc1ccccc1)C(=S)c1ccccc1	25%
CCCCC(O)(c1ccc2nc(NC(=O)OC)[nH]c2c1)c1cccs1 (stereo not given)	-5%

SMILES	growth inhibition
O=C(O)CC/C(=N\Nc1ccccc1)C(=O)O	5%
CC(C)(c1ccc(OC#N)cc1)c1ccc(OC#N)cc1	-14%
C=CC(C)(CCC=C(C)C)OC(=O)Nc1ccccc1 (stereo not given)	-2%
Cc1ccc(Cc2nc(=S)[nH][nH]2)cc1	14%
Cc1c(Cl)c(S(N)(=O)=O)cc2c1NC=NS2(=O)=O	-3%
O=C(c1cccnc1)N(C1CCCCC1)C1CCCCC1	-10%
COc1cc(NCC(C)(O)CN2CCC(C)CC2C)c2ncccc2c1 (stereo not given)	0%
O=C1C=CC(=Nc2cccc3c2-c2ccccc2C3)O1	99% (active)
CC(O)c1c2c(cc3c1CC1(C3)Cc3cc4c(c(C(C)O)c3C1)CCC4)CCC2 (stereo not given)	-17%
CCCCCCCCCCCCCCCC[N+](C)(C)CCl	99% (active)
CCCCC(CC)CNc1ncnc2c1cnn2C (stereo not given)	14%
O=C1NN(C2=NNC3(C(=O)N2)c2ccccc2-c2ccccc23)C(c2ccccc2)=N/C1=C/c1ccc(Cl)cc1	-48%
CCCCc1ccc2nccc(N/N=C/c3ccc(OC)c4ccccc34)c2c1	1%
CC(C)(C[NH-])C[NH-].[Cl][Pt+2]([Cl])([Cl])[Cl]	90% (active)
O=C(O)C1(Cc2ccc3c(c2)CCC3)Cc2ccccc2C1	3%
CCN(CC)C(C)(C)C(=O)/C=C/c1ccc(Cl)cc1	46%
CCc1ccccc1NC(=O)C(=O)C(C#N)c1c(Cl)cccc1Cl (stereo not given)	0%
COc1c(OC)c(C2(O)C(=O)N(C)c3ccccc32)c(OC)c(OC)c1C1(O)C(=O)N(C)c2ccccc21 (stereo not given)	-1%
Nc1ccc2ccccc2c1N=Cc1ccccc1[N+](=O)[O-]	11%
O=[N+]([O-])C1=Cc2cc(Cl)ccc2OC1c1cccc2ccccc12 (stereo not given)	98% (active)

Same assay, conditions: S. cerevisiae mlh1 rad18 strain growth inhibition; at 50.0 µM (retest, dose inferred, filed as 5.0); stronger effect = higher value

SMILES	growth inhibition
COC(=O)c1ccc(NN)cc1	42%
O=[N+]([O-])c1ccc(-c2nc3c(o2)CCC3)cc1	-61%
Cc1ccc(S(=O)(=O)N/N=C(\C=C\c2ccccc2)c2ccccc2)cc1	70% (active)
[N-]=[N+]=NC1=CC(=O)c2cccc3cccc1c23	99% (active)
CCOc1ccc2nc3cc(Cl)ccc3[n+](C)c2c1	81% (active)
Cc1ccc(C(c2ccc(N(C)C)cc2)c2ccc(N(C)C)cc2)cc1	92% (active)
O=[N+]([O-])c1ccc2c(c1)[n+]([O-])c1[nH]c3ccccc3c1[n+]2[O-] (tested in a mixture with another compound)	91% (active)
C/C(=N\NC(=S)N1CCCCCC1)c1cccc2cccnc12	22%
CC(C)c1cc(O)c(C(C)(C)C)cc1Cl	47%
CN(C)c1ccc(/C=C(/NC(=O)c2ccccc2)c2nc3ccc(Cl)cc3[nH]2)cc1	-25%
CC(C)(C)c1ccc2c(c1)C(O)(c1ccccc1)C1OC1(C(C)(C)C)C2=O (stereo not given)	91% (active)
CCCCCCCCCCCCOP(=O)(N1CC1(C)C)N1CC1(C)C (stereo not given)	87% (active)
Cc1ccc(C(=O)CC(N)C(=O)O)cc1 (stereo not given)	3%
COC(=O)CCC(=O)NCCc1ccc2c([nH]c3ccccc32)c1C	-2%
Nc1ccc(C(=O)N/C(=C\C=C\c2ccco2)c2nc3c4c(ccc3[nH]2)C(=O)c2ccccc2C4=O)cc1	12%
Oc1ccc(CCCCCc2ccc(O)cc2)cc1	99% (active)
O=C(O)C1C(C(=O)O)C2C(=O)C=CC1N2Cc1ccccc1 (stereo not given)	76% (active)
CC1(C)CC(=O)C(c2ccccc2[N+](=O)[O-])=C(O)C1	7%
ON(Cc1ccccc1)C(=S)c1ccccc1	98% (active)
CCCCC(O)(c1ccc2nc(NC(=O)OC)[nH]c2c1)c1cccs1 (stereo not given)	62%

SMILES	growth inhibition
O=C(O)CC/C(=N\Nc1ccccc1)C(=O)O	93% (active)
CC(C)(c1ccc(OC#N)cc1)c1ccc(OC#N)cc1	59%
C=CC(C)(CCC=C(C)C)OC(=O)Nc1ccccc1 (stereo not given)	24%
Cc1ccc(Cc2nc(=S)[nH][nH]2)cc1	21%
Cc1c(Cl)c(S(N)(=O)=O)cc2c1NC=NS2(=O)=O	10%
O=C(c1cccnc1)N(C1CCCCC1)C1CCCCC1	6%
COc1cc(NCC(C)(O)CN2CCC(C)CC2C)c2ncccc2c1 (stereo not given)	58%
O=C1C=CC(=Nc2cccc3c2-c2ccccc2C3)O1	99% (active)
CC(O)c1c2c(cc3c1CC1(C3)Cc3cc4c(c(C(C)O)c3C1)CCC4)CCC2 (stereo not given)	97% (active)
CCCCCCCCCCCCCCCC[N+](C)(C)CCl	100% (active)
CCCCC(CC)CNc1ncnc2c1cnn2C (stereo not given)	96% (active)
O=C1NN(C2=NNC3(C(=O)N2)c2ccccc2-c2ccccc23)C(c2ccccc2)=N/C1=C/c1ccc(Cl)cc1	-10%
CCCCc1ccc2nccc(N/N=C/c3ccc(OC)c4ccccc34)c2c1	88% (active)
CC(C)(C[NH-])C[NH-].[Cl][Pt+2]([Cl])([Cl])[Cl]	97% (active)
O=C(O)C1(Cc2ccc3c(c2)CCC3)Cc2ccccc2C1	3%
CCN(CC)C(C)(C)C(=O)/C=C/c1ccc(Cl)cc1	94% (active)
CCc1ccccc1NC(=O)C(=O)C(C#N)c1c(Cl)cccc1Cl (stereo not given)	-1%
COc1c(OC)c(C2(O)C(=O)N(C)c3ccccc32)c(OC)c(OC)c1C1(O)C(=O)N(C)c2ccccc21 (stereo not given)	22%
Nc1ccc2ccccc2c1N=Cc1ccccc1[N+](=O)[O-]	91% (active)
O=[N+]([O-])C1=Cc2cc(Cl)ccc2OC1c1cccc2ccccc12 (stereo not given)	87% (active)
